According to PubChem BioAssay (NCATS):
Records with an inconclusive call do not appear. Active and inactive are the calls of the source. Calls follow the shape of the dose curve; as a rule, active = well fitted cell-killing curve with a large enough effect; inconclusive = small, poorly fitted or top-dose-only effect, or effect the other way; inactive = no such curve, though single readings can be large or run the other way.

Legend:
[1] = Quantitative High-Throughput drug screen in 47 multiple myeloma cell lines against the NCATS MIPE library collection: OCIMY1_PLB cell viability assay (AID 1918979); conditions: OCI-MY1 myeloma viability, CellTiter-Glo ATP, 48 h; series mostly up to 45.8 µM; also: nearly all actives have a fitted effect of over 35% in size;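 as to viability: 100% = DMSO-only wells and 0% = cell-free media-only wells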
Summary of the method: (§1)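 500 cells/well; MIPE 4.0 drugs pin-transferred; 48 h, 37C, 5% CO2. CellTiter-Glo, 5 min RT, luminescence. Controls: DMSO 100%, media 0%.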

[2] = Quantitative High-Throughput drug screen in 47 multiple myeloma cell lines against the NCATS MIPE library collection: MM1S_ATCC cell viability assay (AID 1918980); conditions: MM1S myeloma viability, CellTiter-Glo ATP luminescence, 48 h; series mostly up to 45.8 µM; also: nearly all actives have a fitted effect of over 45% in size
Summary of the method: as §1

[3] = Quantitative High-Throughput drug screen in 47 multiple myeloma cell lines against the NCATS MIPE library collection: MM1R_ATCC cell viability assay (AID 1918981); conditions: MM1R multiple myeloma cells, CellTiter-Glo viability, 48 h; series mostly up to 45.8 µM; also: nearly all actives have a fitted effect of over 35% in size
Summary of the method: as §1

[4] = Quantitative High-Throughput drug screen in 47 multiple myeloma cell lines against the NCATS MIPE library collection: LP1_DSMZ cell viability assay (AID 1918982); conditions: LP1 myeloma viability, CellTiter-Glo ATP luminescence, 48 h; series mostly up to 45.8 µM; also: nearly all actives have a fitted effect of over 35% in size
Summary of the method: as §1

[5] = Quantitative High-Throughput drug screen in 47 multiple myeloma cell lines against the NCATS MIPE library collection: KMS28PE_JCRB cell viability assay (AID 1918983); conditions: KMS28PE multiple myeloma viability, CellTiter-Glo ATP, 48 h; series mostly up to 45.8 µM; also: nearly all actives have a fitted effect of over 35% in size
Summary of the method: as §1

[6] = Quantitative High-Throughput drug screen in 47 multiple myeloma cell lines against the NCATS MIPE library collection: KMS34_JCRB cell viability assay (AID 1918985); conditions: KMS34 myeloma viability, CellTiter-Glo ATP luminescence, 48 h; series mostly up to 45.8 µM; also: nearly all actives have a fitted effect of over 40% in size
Summary of the method: as §1

[7] = Quantitative High-Throughput drug screen in 47 multiple myeloma cell lines against the NCATS MIPE library collection: OPM1_PLB cell viability assay (AID 1918989); conditions: CellTiter-Glo, 48 h; series mostly up to 45.8 µM; also: nearly all actives have a fitted effect of over 40% in size
Summary of the method: as §1

[8] = Quantitative High-Throughput drug screen in 47 multiple myeloma cell lines against the NCATS MIPE library collection: U266_ATCC cell viability assay (AID 1919864); conditions: U266 myeloma viability, CellTiter-Glo ATP luminescence, 48 h; series mostly up to 45.8 µM; also: nearly all actives have a fitted effect of over 35% in size;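 as to viability (% of DMSO control): 0% = media-only wells without cells and 100% = DMSO-only wells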
Summary of the method: as §1

[9] = Quantitative High-Throughput drug screen in 47 multiple myeloma cell lines against the NCATS MIPE library collection: XG1_PLB cell viability assay (AID 1919866); conditions: CellTiter-Glo ATP, 48 h; series mostly up to 45.8 µM; also: nearly all actives have a fitted effect of over 35% in size
Summary of the method: as §1

[10] = Quantitative High-Throughput drug screen in 47 multiple myeloma cell lines against the NCATS MIPE library collection: VP6_DJ cell viability assay (AID 1919867); conditions: ATP luminescence, 48 h; series mostly up to 45.8 µM; also: nearly all actives have a fitted effect of over 40% in size;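 as to viability (% of DMSO): 100% = DMSO-only wells and 0% = wells with media alone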
Summary of the method: as §1

[11] = Quantitative High-Throughput drug screen in 47 multiple myeloma cell lines against the NCATS MIPE library collection: PE2_PLB cell viability assay (AID 1919869); conditions: PE2_PLB myeloma cells viability, ATP luminescence, 48 h; series mostly up to 45.8 µM; also: nearly all actives have a fitted effect of over 35% in size;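 as to viability (% of control): 100% = DMSO-only wells and 0% = cell-free media-only wells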
Summary of the method: as §1

[12] = Quantitative High-Throughput drug screen in 47 multiple myeloma cell lines against the NCATS MIPE library collection: PCM6_Riken cell viability assay (AID 1919870); conditions: CellTiter-Glo ATP, 48 h; series mostly up to 45.8 µM; also: nearly all actives have a fitted effect of over 30% in size
Summary of the method: as §1

[13] = Quantitative High-Throughput drug screen in 47 multiple myeloma cell lines against the NCATS MIPE library collection: RPMI8226_ATCC cell viability assay (AID 1919871); conditions: RPMI8226 myeloma viability, CellTiter-Glo ATP luminescence, 48 h; series mostly up to 45.8 µM; also: nearly all actives have a fitted effect of over 30% in size
Summary of the method: as §1

[14] = Quantitative High-Throughput drug screen in 47 multiple myeloma cell lines against the NCATS MIPE library collection: OPM2_DSMZ cell viability assay (AID 1919872); conditions: OPM2 myeloma viability, CellTiter-Glo ATP luminescence, 48 h; series mostly up to 45.8 µM; also: nearly all actives have a fitted effect of over 30% in size
Summary of the method: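 Primary qHTS used for cherry-picking: cells at 500/well, library compounds for 48 h (37C, 5% CO2), luminescent ATP assay.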

[15] = Quantitative High-Throughput drug screen in 47 multiple myeloma cell lines against the NCATS MIPE library collection: OCIMY5_PLB cell viability assay (AID 1918988); conditions: OCI-MY5 myeloma viability, ATP luminescence, 48 h; series mostly up to 45.8 µM; also: nearly all actives have a fitted effect of over 65% in size;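 as to viability, % of control: 100% = DMSO-treated wells and 0% = wells with media alone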
Summary of the method: as §1

[16] = Quantitative High-Throughput drug screen in 47 multiple myeloma cell lines against the NCATS MIPE library collection: SKMM1_PLB cell viability assay (AID 1919863); conditions: SKMM1 myeloma viability, CellTiter-Glo ATP, 48 h; viability: stronger effect = lower value; also: nearly all actives have a fitted effect of over 35% in size
Summary of the method: as §1

[17] = Quantitative High-Throughput drug screen in 47 multiple myeloma cell lines against the NCATS MIPE library collection: XG6_PLB cell viability assay (AID 1919865); conditions: XG6 myeloma viability, CellTiter-Glo ATP luminescence, 48 h; series mostly up to 45.8 µM; also: nearly all actives have a fitted effect of over 40% in size
Summary of the method: as §1

[18] = Quantitative High-Throughput drug screen in 47 multiple myeloma cell lines against the NCATS MIPE library collection: UTMC2_PLB cell viability assay (AID 1919868); conditions: CellTiter-Glo ATP luminescence, 48 h; viability (% of DMSO control): at 45.8 µM (top of the series); also: nearly all actives have a fitted effect of over 55% in size;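 as to viability (% of DMSO control): 100% = DMSO-only wells and 0% = media-only wells without cells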
Summary of the method: as §1

[19] = Quantitative High-Throughput drug screen in 47 multiple myeloma cell lines against the NCATS MIPE library collection: L363_DSMZ cell viability assay (AID 1918984); conditions: L363 myeloma viability, CellTiter-Glo ATP luminescence, 48 h; series mostly up to 45.8 µM; also: nearly all actives have a fitted effect of over 40% in size
Summary of the method: as §1

[20] = Quantitative High-Throughput drug screen in 47 multiple myeloma cell lines against the NCATS MIPE library collection: OCIMY7_PLB cell viability assay (AID 1918987); conditions: OCI-MY7 myeloma viability, CellTiter-Glo ATP, 48 h; viability (% of DMSO): at 45.8 µM (top of the series); also: nearly all actives have a fitted effect of over 65% in size
Summary of the method: as §1
Potency is read from the fitted curve at half-maximal effect.

O=C(O)C=Cc1ccc(Cn2ccnc2)cc1
inactive: Potency [1] | Potency [2] | Potency [3] | Potency [4] | Potency [5] | Potency [6] | Potency [7] | Potency [8] | Potency [9] | Potency [10] | Potency [11] | Potency [12] | Potency [13] | Potency [14]

CC1(C)O[C@@H]2C[C@H]3[C@@H]4CCC5=CC(=O)C=C[C@]5(C)[C@@H]4[C@@H](O)C[C@]3(C)[C@]2(C(=O)CO)O1
inactive: Potency [1] | Potency [3] | Potency [5] | viability [16] 142% | Potency [8] | Potency [17] | Potency [11]
active: Potency [2] 0.296 µM | Potency [4] 16.6 nM | Potency [15] 0.118 µM | Potency [7] 7.43 µM | Potency [10] 18.7 µM | Potency [13] 33.2 nM

COc1ccc([C@@H]2CNC(=O)C2)cc1OC1CCCC1
inactive: Potency [1] | Potency [3] | Potency [4] | Potency [13] | Potency [14]
active: Potency [2] 0.743 µM | Potency [7] 8.33 µM | Potency [8] 1.18 µM | Potency [17] 1.32 µM | Potency [9] 2.64 µM | Potency [18] 6.62 µM | Potency [12] 1.48 µM

O=c1c(O)c(-c2ccc(O)c(O)c2)oc2cc(O)ccc12
active: Potency [1] 23.5 µM | Potency [2] 23.5 µM | Potency [3] 23.5 µM | Potency [6] 18.7 µM | Potency [15] 20.9 µM | Potency [7] 18.7 µM | Potency [17] 18.7 µM | Potency [9] 13.2 µM | Potency [10] 14.8 µM | Potency [18] 13.2 µM | Potency [11] 14.8 µM | Potency [12] 9.35 µM | Potency [14] 23.5 µM

CC(N[C@H]1CCCC[C@H]1NC(=O)c1ccc(Cl)cc1)c1cccc2ccccc12 (stereo not given in full)
active: Potency [2] 8.33 µM | Potency [19] 83.3 nM
inactive: Potency [1] | Potency [4] | Potency [5] | Potency [7] | Potency [8] | Potency [13] | Potency [14]

CCS(=O)(=O)Nc1ccc2[nH]c(O)c(C(=Nc3ccc(CN4CCCCC4)cc3)c3ccccc3)c2c1
active: Potency [1] 5.9 µM | Potency [2] 0.469 µM | Potency [3] 0.526 µM | Potency [5] 1.05 µM | Potency [19] 52.6 nM | Potency [6] 0.935 µM | Potency [20] 66.2 nM | Potency [7] 0.332 µM | Potency [16] 5.9 µM | Potency [8] 5.9 µM | Potency [17] 3.32 µM | Potency [9] 1.32 µM | Potency [10] 0.59 µM | Potency [18] 0.0935 µM | Potency [11] 0.469 µM | Potency [12] 3.72 µM | Potency [13] 332 nM

CC(=O)O[C@H]1C[C@@H]2CC[C@H]3[C@H]4C[C@H]([N+]5(C)CCCCC5)[C@@H](OC(C)=O)[C@@]4(C)CC[C@@H]3[C@@]2(C)C[C@H]1N1CCCCC1
inactive: Potency [1] | Potency [4] | Potency [19] | Potency [20] | Potency [7] | viability [16] 143% | Potency [8] | Potency [17] | Potency [10] | Potency [18] | Potency [11] | Potency [12] | Potency [13]
active: Potency [2] 6.62 µM | Potency [5] 0.332 µM

CC(C)(C)[C@H](NC(=O)c1ccc(N)c(Cl)c1)C(=O)N1CCC[C@@H]1C(=O)N[C@H](C#N)CC(=O)O
active: Potency [10] 0.834 µM
inactive: viability [1] 103% [at 3.51 µM] | viability (% of control) [2] 120% [at 3.51 µM] | viability (% of control) [3] 128% [at 3.51 µM] | viability, % of DMSO control [5] 131% [at 3.51 µM] | viability (% of control) [19] 111% [at 3.51 µM] | viability, percent of control [6] 103% [at 3.51 µM] | viability, % of control [15] 135% [at 3.51 µM] | viability (% of control) [7] 141% [at 3.51 µM] | viability (% of DMSO control) [8] 129% [at 3.51 µM] | viability (% of DMSO control) [18] 157% [at 3.51 µM] | viability (% of control) [11] 118% [at 3.51 µM] | viability (% of control) [12] 122% [at 3.51 µM] | viability (% of DMSO) [14] 102% [at 3.51 µM]

CCOC(=O)C=C[C@H](C[C@@H]1CCNC1=O)NC(=O)[C@@H](CC(=O)[C@@H](NC(=O)c1cc(C)on1)C(C)C)Cc1ccc(F)cc1
inactive: Potency [1] | Potency [2] | Potency [3] | Potency [5] | Potency [6] | Potency [15] | viability [16] 138% | Potency [9] | Potency [11] | Potency [12] | Potency [13] | Potency [14]

O=C1c2cccc(O)c2C(=O)c2c(O)cc(CO)cc21
inactive: Potency [1] | Potency [2] | Potency [3] | Potency [20] | Potency [7] | Potency [8] | Potency [11] | Potency [12]
active: Potency [5] 5.9 µM | Potency [13] 16600 nM

CCCNS(=O)(=O)Nc1ncnc(OCCOc2ncc(Br)cn2)c1-c1ccc(Br)cc1
inactive: Potency [1] | Potency [2] | Potency [3] | Potency [5] | Potency [6] | Potency [7] | Potency [8] | Potency [17] | Potency [18] | Potency [12] | Potency [14]

Nc1ncn([C@@H]2O[C@H](CO)[C@@H](O)[C@@H]2O)c(=O)n1
active: Potency [1] 14.8 µM | Potency [2] 18.7 µM | Potency [3] 14.8 µM | Potency [5] 20.9 µM | Potency [19] 5900 nM | Potency [20] 3720 nM | Potency [15] 9.35 µM | Potency [7] 11.8 µM | Potency [16] 13.2 µM | Potency [8] 10.5 µM | Potency [17] 9.35 µM | Potency [9] 2.96 µM | Potency [10] 11.8 µM | Potency [18] 8.33 µM | Potency [11] 18.7 µM | Potency [12] 8.33 µM | Potency [14] 14.8 µM

OC[C@H]1OC(O)C[C@@H](O)[C@H]1O (stereo not given in full)
inactive: Potency [1] | Potency [2] | Potency [4] | Potency [5] | Potency [19] | Potency [6] | viability [16] 120% | Potency [9] | Potency [18] | Potency [11] | Potency [12] | Potency [13] | Potency [14]
